# From PubChem BioAssay (EPA / NIEHS)
# Results filed as inconclusive are left out. The source made the active and inactive calls. Rule for the calls: active = hit-call score of the fitted dose curve at least 0.9, where 1 is the maximum; inconclusive = response in the unintended direction; inactive = score below 0.9.
# Target: human Tyrosine Protein Kinase Receptor Tie-2 (Tie2), TEK (gene 7010) (UniProt Q02763)
# Assay: NVS_ENZ_hTie2: NovaScreen (NVS) Enzymatic Assay for human Tyrosine Protein Kinase Receptor Tie-2 (Tie2) (AID 2283225)
# Procedure, shortened: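 Substrate and product were separated by mobility shift and detected by fluorescence after a 1-hour reaction with recombinant Tie2. Chemicals passing a 25 uM single-point screen were titrated to a maximum of 50 uM. Results were normalized to DMSO baseline.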
# Sequence of human Tyrosine Protein Kinase Receptor Tie-2 (Tie2), TEK (gene 7010) (Q02763 whole entry, looked up): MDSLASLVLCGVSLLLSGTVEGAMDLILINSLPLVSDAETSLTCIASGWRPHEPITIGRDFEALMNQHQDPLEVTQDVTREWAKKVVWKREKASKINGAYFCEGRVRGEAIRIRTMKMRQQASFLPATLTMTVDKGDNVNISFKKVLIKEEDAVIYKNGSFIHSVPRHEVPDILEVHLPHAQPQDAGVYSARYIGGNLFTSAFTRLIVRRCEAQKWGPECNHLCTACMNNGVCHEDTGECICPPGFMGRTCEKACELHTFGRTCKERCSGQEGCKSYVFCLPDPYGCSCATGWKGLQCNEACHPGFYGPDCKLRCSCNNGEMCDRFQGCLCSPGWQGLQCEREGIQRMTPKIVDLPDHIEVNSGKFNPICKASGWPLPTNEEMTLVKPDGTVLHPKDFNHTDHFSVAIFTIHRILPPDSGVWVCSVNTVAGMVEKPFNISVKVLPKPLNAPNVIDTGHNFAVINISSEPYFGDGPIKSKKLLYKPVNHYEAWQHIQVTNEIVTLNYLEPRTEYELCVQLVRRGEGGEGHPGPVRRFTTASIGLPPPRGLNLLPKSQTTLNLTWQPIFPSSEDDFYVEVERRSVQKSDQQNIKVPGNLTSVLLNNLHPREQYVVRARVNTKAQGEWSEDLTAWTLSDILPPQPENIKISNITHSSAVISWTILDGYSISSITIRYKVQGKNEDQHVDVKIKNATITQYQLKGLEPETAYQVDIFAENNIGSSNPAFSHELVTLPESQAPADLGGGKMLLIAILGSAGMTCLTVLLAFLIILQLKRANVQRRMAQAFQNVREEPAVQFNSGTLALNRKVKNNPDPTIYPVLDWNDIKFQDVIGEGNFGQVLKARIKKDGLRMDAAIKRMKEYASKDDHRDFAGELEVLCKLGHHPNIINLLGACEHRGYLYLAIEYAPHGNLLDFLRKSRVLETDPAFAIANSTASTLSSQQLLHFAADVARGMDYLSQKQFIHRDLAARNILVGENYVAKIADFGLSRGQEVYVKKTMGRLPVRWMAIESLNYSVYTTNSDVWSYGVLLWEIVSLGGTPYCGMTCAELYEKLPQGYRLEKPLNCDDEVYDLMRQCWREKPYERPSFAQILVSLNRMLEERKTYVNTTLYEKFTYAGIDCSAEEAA
row,Structure (SMILES),outcome
1,CC(C)(C)OOC(C)(C)C,inactive
2,CC1(C)CN=C(NN=C(/C=C/c2ccc(C(F)(F)F)cc2)/C=C/c2ccc(C(F)(F)F)cc2)NC1,inactive
3,O=c1ssc(Cl)c1Cl,inactive
4,O=P1(N(CCCl)CCCl)NCCCO1 (stereo not drawn),inactive
5,CSC(C)(C)C=NO,inactive

# Target: rabbit Imidazoline 2 Central (I2C), CKB (gene 100009085) (UniProt P00567)
# Assay: NVS_ENZ_rabI2C: NovaScreen (NVS) Enzymatic Assay for rabbit Imidazoline 2 Central (I2C) (AID 2283228)
# Procedure, shortened: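 Rabbit brain membranes, cell-free; readout by filter-based scintillation counting 1.5 hours after dosing, loss of signal vs DMSO. Initial duplicate test at 25 uM, then concentration-response with 50 uM top concentration.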
# Sequence of rabbit Imidazoline 2 Central (I2C), CKB (gene 100009085) (P00567 whole entry, looked up): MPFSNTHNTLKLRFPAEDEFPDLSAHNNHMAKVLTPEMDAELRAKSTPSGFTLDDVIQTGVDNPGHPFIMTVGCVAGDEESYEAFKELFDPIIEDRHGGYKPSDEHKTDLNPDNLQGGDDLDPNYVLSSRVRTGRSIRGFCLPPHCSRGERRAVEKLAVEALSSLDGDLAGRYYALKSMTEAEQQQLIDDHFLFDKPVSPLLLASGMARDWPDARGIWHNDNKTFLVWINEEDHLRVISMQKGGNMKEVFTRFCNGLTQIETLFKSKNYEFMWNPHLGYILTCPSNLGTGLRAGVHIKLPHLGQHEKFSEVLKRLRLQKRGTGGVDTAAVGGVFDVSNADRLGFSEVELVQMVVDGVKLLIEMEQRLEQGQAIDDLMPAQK
Structure (SMILES),AC50,outcome
Nc1ccc2ccccc2c1,13.7 µM (active),–
Cc1cccc(N)c1,–,inactive
Cc1ccc(N)cc1N,–,inactive

# Target: human Vascular Endothelial Growth Factor Receptor 2 (VEGFR2), KDR (gene 3791) (UniProt P35968)
# Assay: NVS_ENZ_hVEGFR2: NovaScreen (NVS) Enzymatic Assay for human Vascular Endothelial Growth Factor Receptor 2 (VEGFR2) (AID 2283230)
# Description: NVS_ENZ_hVEGFR2 is a biochemical, single-readout assay that uses extracted gene-proteins in a cell-free assay. Measurements were taken 1 hour after chemical dosing in a 384-well plate.NVS_ENZ_hVEGFR2 is one of one assay component(s) measured or calculated from the NVS_ENZ_hVEGFR2 assay. It is designed to make measurements of enzyme activity, a form of enzyme reporter, as detected with fluorescence intensity signals by Fluorescence and electrophoretic mobility shift technology.Data from the assay component NVS_ENZ_hVEGFR2 was analyzed into 1 assay endpoint. This assay endpoint, NVS_ENZ_hVEGFR2, was analyzed in the positive analysis fitting direction relative to DMSO as the negative control and baseline of activity. Using a type of enzyme reporter, loss-of-signal activity can be used to understand changes in the enzymatic activity as they relate to the gene KDR. Furthermore, this assay endpoint can be referred to as a primary readout, because this assay has produced multiple assay endpoints where this one serves a enzymatic activity function. To generalize the intended target to other relatable targets, this assay endpoint is annotated to the kinase intended target family, where the subfamily is receptor tyrosine kinase.
# (§1) Binding assays used specific radioligands (tritiated, iodinated) with non-radioactive competitive displacement ligands in agonist or antagonist protocols (as indicated) and various reference compounds and inhibitors to titrate specific binding to receptors and transporters. Most enzyme assays (CYPs, kinases, phosphatases, proteases, HDACs) used recombinant protein and specific substrates (fluorescence mostly, some colorimetric and radioactive) and inhibitors, followed by a biochemical separation of substrate and product. All assays for the biochemical HTS were initially run in duplicate at a single concentration (10 uM for CYP450 assays and 25 uM for all others). Assay-chemical combinations meeting a pre-defined threshold (e.g., 30% inhibition and other criteria defined below) were then run in singleton concentration-response format with maximum concentration of 20 uM for CYPs and 50 uM for all others. Each assay was run with positive and negative controls, and concurrent controls on every plate. The follow-up (secondary) screen tested active chemical-pairs in concentration series, as well as a few additional assays not tested in the primary screen, some selected negative inactives, and several cases re-run in the concentration series for confirmatory purposes.
# Sequence of human Vascular Endothelial Growth Factor Receptor 2 (VEGFR2), KDR (gene 3791) (P35968 whole entry, looked up): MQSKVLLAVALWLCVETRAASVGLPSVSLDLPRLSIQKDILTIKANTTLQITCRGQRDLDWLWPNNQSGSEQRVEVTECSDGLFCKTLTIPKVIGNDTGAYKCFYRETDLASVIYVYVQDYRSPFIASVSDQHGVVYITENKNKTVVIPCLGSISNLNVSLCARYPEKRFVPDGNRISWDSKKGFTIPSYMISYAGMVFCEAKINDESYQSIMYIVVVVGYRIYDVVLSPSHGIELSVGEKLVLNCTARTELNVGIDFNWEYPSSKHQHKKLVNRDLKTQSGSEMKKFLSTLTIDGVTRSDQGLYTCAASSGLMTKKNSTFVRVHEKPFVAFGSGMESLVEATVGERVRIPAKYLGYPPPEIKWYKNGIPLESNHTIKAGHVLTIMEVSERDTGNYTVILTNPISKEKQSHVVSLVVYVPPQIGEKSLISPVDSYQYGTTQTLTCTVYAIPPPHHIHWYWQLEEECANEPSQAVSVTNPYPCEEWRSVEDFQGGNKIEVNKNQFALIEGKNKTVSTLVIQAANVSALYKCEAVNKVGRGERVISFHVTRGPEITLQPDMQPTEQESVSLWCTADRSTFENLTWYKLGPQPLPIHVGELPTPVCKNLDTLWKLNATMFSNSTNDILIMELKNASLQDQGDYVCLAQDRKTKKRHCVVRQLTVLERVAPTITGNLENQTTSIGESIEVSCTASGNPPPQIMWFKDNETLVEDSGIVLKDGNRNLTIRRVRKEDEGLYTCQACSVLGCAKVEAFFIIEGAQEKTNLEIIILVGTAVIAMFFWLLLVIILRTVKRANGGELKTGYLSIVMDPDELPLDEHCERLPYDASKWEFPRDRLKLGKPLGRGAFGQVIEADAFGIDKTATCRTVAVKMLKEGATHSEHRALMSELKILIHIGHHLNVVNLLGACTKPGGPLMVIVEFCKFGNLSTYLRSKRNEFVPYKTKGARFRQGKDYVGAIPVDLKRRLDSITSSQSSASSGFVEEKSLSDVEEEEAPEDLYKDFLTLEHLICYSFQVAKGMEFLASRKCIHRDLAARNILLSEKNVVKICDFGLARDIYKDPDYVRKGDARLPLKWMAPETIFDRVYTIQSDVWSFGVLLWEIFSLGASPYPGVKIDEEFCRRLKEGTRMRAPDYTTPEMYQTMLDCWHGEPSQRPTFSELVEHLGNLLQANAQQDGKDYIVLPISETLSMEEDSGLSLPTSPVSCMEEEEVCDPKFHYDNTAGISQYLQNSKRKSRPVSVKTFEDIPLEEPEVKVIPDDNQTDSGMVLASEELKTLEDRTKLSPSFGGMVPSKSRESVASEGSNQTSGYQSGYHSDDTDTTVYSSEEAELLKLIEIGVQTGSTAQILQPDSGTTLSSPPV
row,Structure (SMILES),outcome
1,CCCN(CCC)c1c([N+](=O)[O-])cc(C(C)C)cc1[N+](=O)[O-],inactive
2,ClC1=C(Cl)C2(Cl)C3C(Cl)C(Cl)CC3C1(Cl)C2(Cl)Cl (stereo not drawn),inactive
3,Cc1cccc(N)c1,inactive
4,O=c1ssc(Cl)c1Cl,inactive
5,CCCCN(CCCC)SN(C)C(=O)Oc1cccc2c1OC(C)(C)C2,inactive

# Target: sheep Cyclooxygenase-2 (Cox2), PTGS2 (gene 443460) (UniProt P79208)
# Assay: NVS_ENZ_oCOX2: NovaScreen (NVS) Enzymatic Assay for sheep Cyclooxygenase-2 (Cox2) (AID 2283231)
# Description: NVS_ENZ_oCOX2 is a biochemical, single-readout assay that uses extracted gene-proteins from Ovine placenta in a tissue-based cell-free assay. Measurements were taken 0.66 hour after chemical dosing in a 96-well plate.NVS_ENZ_oCOX2 is one of one assay component(s) measured or calculated from the NVS_ENZ_oCOX2 assay. It is designed to make measurements of enzyme activity, a form of enzyme reporter, as detected with absorbance signals by Colorimetric technology.Data from the assay component NVS_ENZ_oCOX2 was analyzed into 1 assay endpoint. This assay endpoint, NVS_ENZ_oCOX2, was analyzed in the positive analysis fitting direction relative to DMSO as the negative control and baseline of activity. Using a type of enzyme reporter, loss-of-signal activity can be used to understand changes in the enzymatic activity as they relate to the gene PTGS2. Furthermore, this assay endpoint can be referred to as a primary readout, because this assay has produced multiple assay endpoints where this one serves a enzymatic activity function. To generalize the intended target to other relatable targets, this assay endpoint is annotated to the oxidoreductase intended target family, where the subfamily is cyclooxygenase.
# as §1
Structure (SMILES),AC50,outcome
CC1(C)CN=C(NN=C(/C=C/c2ccc(C(F)(F)F)cc2)/C=C/c2ccc(C(F)(F)F)cc2)NC1,17.4 µM (active),–
Nc1ccc2ccccc2c1,7.93 µM (active),–
c1ccc(OP(Oc2ccccc2)Oc2ccccc2)cc1,–,inactive
O=[N+]([O-])c1ccc(Cl)c(Cl)c1,18.5 µM (active),–

# Target: rat Catechol-O-Methyl Transferase (COMT), Comt (gene 24267) (UniProt P22734)
# Assay: NVS_ENZ_rCOMT: NovaScreen (NVS) Enzymatic Assay for rat Catechol-O-Methyl Transferase (COMT) (AID 2283235)
# Procedure, shortened: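 Rat dorsal striatum extract served as COMT source; product quantified by HPLC/spectrophotometry, read at 0 h after dosing. Primary single-concentration screen at 25 uM, followed by concentration series to a 50 uM maximum.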
# Sequence of rat Catechol-O-Methyl Transferase (COMT), Comt (gene 24267) (P22734 whole entry, looked up): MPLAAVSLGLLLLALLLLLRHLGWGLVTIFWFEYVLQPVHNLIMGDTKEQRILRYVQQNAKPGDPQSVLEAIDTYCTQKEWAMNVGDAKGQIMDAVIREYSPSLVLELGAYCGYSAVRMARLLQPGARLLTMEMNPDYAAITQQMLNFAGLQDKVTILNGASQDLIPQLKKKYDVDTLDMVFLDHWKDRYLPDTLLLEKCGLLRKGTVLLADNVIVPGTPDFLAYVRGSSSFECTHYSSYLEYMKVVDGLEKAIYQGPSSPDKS
row,Structure (SMILES),outcome
1,CC(Cc1ccc(OCC(=O)O)cc1)NCC(O)c1csc(C(F)(F)F)n1 (stereo not drawn),inactive
2,CCCCc1ccccc1,inactive
3,CSC(C)(C)C=NO,inactive

# Target: rat Constitutive Nitric Oxide Synthase (CNOS), Nos1 (gene 24598) (UniProt P29476)
# Assay: NVS_ENZ_rCNOS: NovaScreen (NVS) Enzymatic Assay for rat Constitutive Nitric Oxide Synthase (CNOS) (AID 2283236)
# Procedure, shortened: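 Single 25 uM duplicate screen, then concentration series to 50 uM for chemicals meeting threshold. Rat brain membrane-derived CNOS activity detected radiometrically by filtration and scintillation counting, 1 h after compound addition; DMSO as baseline.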
# Sequence of rat Constitutive Nitric Oxide Synthase (CNOS), Nos1 (gene 24598) (P29476 whole entry, looked up): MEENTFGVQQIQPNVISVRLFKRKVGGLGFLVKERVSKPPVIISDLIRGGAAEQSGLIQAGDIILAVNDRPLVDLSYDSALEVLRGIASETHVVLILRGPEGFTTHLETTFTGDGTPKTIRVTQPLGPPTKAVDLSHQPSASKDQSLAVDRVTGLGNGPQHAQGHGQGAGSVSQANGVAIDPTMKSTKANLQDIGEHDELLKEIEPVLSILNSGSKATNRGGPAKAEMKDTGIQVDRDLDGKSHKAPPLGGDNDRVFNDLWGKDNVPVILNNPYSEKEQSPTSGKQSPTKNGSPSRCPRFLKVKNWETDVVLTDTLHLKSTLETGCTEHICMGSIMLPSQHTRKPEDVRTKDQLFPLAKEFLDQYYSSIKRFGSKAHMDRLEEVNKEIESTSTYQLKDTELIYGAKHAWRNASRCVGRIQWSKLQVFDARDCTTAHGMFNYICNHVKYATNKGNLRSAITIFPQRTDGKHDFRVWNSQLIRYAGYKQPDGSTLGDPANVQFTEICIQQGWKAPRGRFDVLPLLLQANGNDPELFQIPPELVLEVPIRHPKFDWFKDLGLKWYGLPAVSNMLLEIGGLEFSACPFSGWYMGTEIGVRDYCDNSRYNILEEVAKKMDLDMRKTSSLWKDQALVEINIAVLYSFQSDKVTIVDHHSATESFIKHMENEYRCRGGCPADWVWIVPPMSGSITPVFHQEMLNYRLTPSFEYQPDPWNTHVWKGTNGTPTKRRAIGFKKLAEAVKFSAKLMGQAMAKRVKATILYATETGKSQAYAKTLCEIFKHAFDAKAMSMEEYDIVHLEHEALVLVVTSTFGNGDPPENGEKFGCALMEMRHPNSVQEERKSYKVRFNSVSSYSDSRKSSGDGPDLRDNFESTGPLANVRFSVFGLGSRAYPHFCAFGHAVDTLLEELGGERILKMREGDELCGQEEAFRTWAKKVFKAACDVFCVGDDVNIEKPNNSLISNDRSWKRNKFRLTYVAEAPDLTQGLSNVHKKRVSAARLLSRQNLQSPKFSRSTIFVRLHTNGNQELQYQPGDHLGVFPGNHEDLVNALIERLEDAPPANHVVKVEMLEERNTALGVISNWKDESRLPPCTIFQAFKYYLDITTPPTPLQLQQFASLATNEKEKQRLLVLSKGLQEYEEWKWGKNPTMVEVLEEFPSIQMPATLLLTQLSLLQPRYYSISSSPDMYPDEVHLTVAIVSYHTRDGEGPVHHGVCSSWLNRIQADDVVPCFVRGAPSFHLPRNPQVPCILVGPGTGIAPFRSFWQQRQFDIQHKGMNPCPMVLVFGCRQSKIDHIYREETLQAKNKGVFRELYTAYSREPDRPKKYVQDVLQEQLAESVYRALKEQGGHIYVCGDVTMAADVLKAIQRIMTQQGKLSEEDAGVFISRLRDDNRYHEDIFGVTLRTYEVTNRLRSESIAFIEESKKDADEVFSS
Structure (SMILES),outcome,AC50
ClC(Cl)(Cl)c1ccccc1,inactive,–
Cc1ccc(N)cc1N,–,6.59 µM (active)
[N-]=[N+]=[N-],inactive,–

# Target: rat Monoamine Oxidase, MAO-B, Central (MAOBC), Maob (gene 25750) (UniProt P19643)
# Assay: NVS_ENZ_rMAOBC: NovaScreen (NVS) Enzymatic Assay for rat Monoamine Oxidase, MAO-B, Central (MAOBC) (AID 2283238)
# Description: NVS_ENZ_rMAOBC is a biochemical, single-readout assay that uses extracted gene-proteins from Rat brain in a tissue-based cell-free assay. Measurements were taken 1.17 hours after chemical dosing in a 96-well plate.NVS_ENZ_rMAOBC is one of one assay component(s) measured or calculated from the NVS_ENZ_rMAOBC assay. It is designed to make measurements of enzyme activity, a form of enzyme reporter, as detected with scintillation counting signals by Lysate-based radiodetection technology.Data from the assay component NVS_ENZ_rMAOBC was analyzed into 1 assay endpoint. This assay endpoint, NVS_ENZ_rMAOBC, was analyzed in the positive analysis fitting direction relative to DMSO as the negative control and baseline of activity. Using a type of enzyme reporter, loss-of-signal activity can be used to understand changes in the enzymatic activity as they relate to the gene Maob. Furthermore, this assay endpoint can be referred to as a primary readout, because this assay has produced multiple assay endpoints where this one serves a enzymatic activity function. To generalize the intended target to other relatable targets, this assay endpoint is annotated to the oxidoreductase intended target family, where the subfamily is monoamine oxidase.
# as §1
# Sequence of rat Monoamine Oxidase, MAO-B, Central (MAOBC), Maob (gene 25750) (P19643 whole entry, looked up): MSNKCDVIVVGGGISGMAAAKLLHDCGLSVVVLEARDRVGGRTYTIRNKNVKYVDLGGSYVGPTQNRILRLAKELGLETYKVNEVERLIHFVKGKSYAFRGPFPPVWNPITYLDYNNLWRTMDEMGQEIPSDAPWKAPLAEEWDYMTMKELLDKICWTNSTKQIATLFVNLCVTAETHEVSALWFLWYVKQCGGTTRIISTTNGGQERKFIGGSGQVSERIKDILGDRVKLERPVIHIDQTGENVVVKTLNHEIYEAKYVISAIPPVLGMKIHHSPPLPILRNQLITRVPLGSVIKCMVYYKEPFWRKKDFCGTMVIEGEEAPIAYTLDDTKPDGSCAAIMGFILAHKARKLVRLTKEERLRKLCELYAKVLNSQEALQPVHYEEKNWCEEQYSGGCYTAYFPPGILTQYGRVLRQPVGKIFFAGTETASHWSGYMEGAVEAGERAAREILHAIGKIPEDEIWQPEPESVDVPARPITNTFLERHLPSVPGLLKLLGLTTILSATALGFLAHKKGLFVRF
Structure (SMILES),AC50,outcome
CC(C)(C)OOC(C)(C)C,13.1 µM (active),–
ClC(Cl)(Cl)c1ccccc1,–,inactive
Cc1ccc(O)cc1C,47 µM (active),–
[N-]=[N+]=[N-],–,inactive
CCCCCCCc1ccc(O)cc1,25 µM (active),–
